These results are taken from PubChem BioAssay (NCI).

Compounds without any hit were thinned out: in the full panel of roughly 83,000, 20% have a hit.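 Step 1: grow cells in 96-well plates. Step 2: add test compound at a single concentration. Step 3: incubate 48 h. Step 4: record percent growth.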 A number with no mark means an inactive call. Active and inactive are the calls of the source. How the source made its calls: active means growth percent below 10; inactive means the rest.

Some test systems named below: NCI-H23 lung; NCI-H226 lung; NCI-H322M lung; HOP-62 NSCLC; NCI-H460 lung; NCI-H522 lung; A549/ATCC NSCLC; 786-0 renal; COLO 205 colon; DU-145 prostate; K-562 leukemia; MALME-3M melanoma; MDA-MB-231 breast; RXF 393 renal; SF-268 CNS; SF-295 CNS; SF-539 CNS; UACC-257 melanoma; M14 melanoma; HCT-15 colon.
What all share (assay): NCI-60 one-dose screen, 48 h (100 = growth as untreated, 0 = no growth, -100 = all killed)
What all share (conditions): 10 µM unless noted

For the compound `O=C(Nc1cccc([N+](=O)[O-])c1)c1cccc(C(=O)Nc2cccc([N+](=O)[O-])c2)c1`, the growth in the test with NCI-H23 lung is 107%; in the test with NCI-H226 lung, 71%; in the test on NCI-H322M lung it was 77.1%; in the test with HOP-62 NSCLC, 106%; in the test on NCI-H460 lung, 74%; with NCI-H522 lung, 22.5%. Further, the growth in the test with A549/ATCC NSCLC is 59.9%; in the test with 786-0 renal it was 73.9%; in the test with COLO 205 colon it was 120%; in the test with DU-145 prostate, 84.5%; in the test on K-562 leukemia it was 91.2%; in the test with MALME-3M melanoma, 49.5%. The growth in the test on MDA-MB-231 breast is 83.1%; in the test with RXF 393 renal it was 29.4%; in the test on SF-268 CNS, 30.2%; with SF-295 CNS, 67.3%; in the test on SF-539 CNS, 84.3%; with UACC-257 melanoma, 77%. For the same compound, the growth was 85.4% in the test on M14 melanoma and 85.5% with HCT-15 colon.
On to `COc1cc(/C=C/C(=O)N2CCN(C(=O)/C=C/c3ccccc3)CC2)cc(OC)c1OC`, for which the growth in the test on NCI-H23 lung was 108%; in the test with NCI-H226 lung, 102%; in the test with NCI-H322M lung, 104%; with HOP-62 NSCLC, 103%; in the test on NCI-H460 lung, 105%; in the test on NCI-H522 lung, 92.7%. Further, the growth in the test on A549/ATCC NSCLC was 99.8%; in the test on 786-0 renal it was 101%; in the test with COLO 205 colon, 113%; in the test with DU-145 prostate, 129%; in the test on K-562 leukemia, 97%; in the test on MALME-3M melanoma it was 97.8%. Moreover, the growth is 85.6% in the test with MDA-MB-231 breast; 125% in the test on RXF 393 renal; 111% with SF-268 CNS; 110% in the test with SF-295 CNS; 107% in the test with SF-539 CNS; 102% with UACC-257 melanoma. The growth is 103% in the test with M14 melanoma and 109% in the test with HCT-15 colon.
With `CCC(=O)Nc1ccccc1C#C/C=C\C#Cc1ccccc1C(F)(F)F`, the growth in the test with NCI-H23 lung was 57.3%; with NCI-H226 lung it was 52.5%; with NCI-H322M lung, 37.4%; with HOP-62 NSCLC, 54.5%; with NCI-H460 lung, 10.2%; in the test on NCI-H522 lung, 68.2%. Further, the growth is 64.2% with A549/ATCC NSCLC; 50.5% in the test with 786-0 renal; 59.4% in the test on COLO 205 colon; 40% with DU-145 prostate; 43.4% with K-562 leukemia; 54.4% with MALME-3M melanoma. Besides, the growth in the test with MDA-MB-231 breast is 55.6%; in the test on RXF 393 renal it was 42.8%; in the test on SF-268 CNS, 67.8%; in the test with SF-295 CNS, 28.8%; in the test on SF-539 CNS, 55%; in the test on M14 melanoma it was 40.5%. In the test with HCT-15 colon, the growth is 56.3%.
With `[O-]/[N+](=C\C=C\c1ccccc1)c1ccccc1`, the growth was 103% in the test on NCI-H23 lung; 97.8% in the test with NCI-H226 lung; 113% with NCI-H322M lung; 116% in the test on HOP-62 NSCLC; 107% in the test on NCI-H460 lung; 102% in the test with NCI-H522 lung. In addition, the growth with A549/ATCC NSCLC is 144%; in the test on 786-0 renal, 101%; with COLO 205 colon it was 141%; in the test with DU-145 prostate, 111%; in the test with K-562 leukemia, 98.1%; in the test with MALME-3M melanoma, 158%. Also, the growth is 102% in the test on MDA-MB-231 breast; 405% in the test with RXF 393 renal; 101% with SF-268 CNS; 102% with SF-295 CNS; 103% in the test with SF-539 CNS; 127% in the test on UACC-257 melanoma. Further, the growth is 115% in the test on M14 melanoma and 104% in the test with HCT-15 colon.
Consider `CCCCCCCC/C=C/CCCCCCCC1=NC(C)(C)CN1CCO`, for which the growth is 47.1% in the test with NCI-H23 lung; 83.3% in the test with NCI-H226 lung; 50.8% in the test with NCI-H322M lung; 6.19% (active) with HOP-62 NSCLC; -39.5% (active) in the test with NCI-H460 lung; -45.2% (active) with NCI-H522 lung. The growth is 24.7% in the test on A549/ATCC NSCLC; 32.3% in the test with 786-0 renal; -63.9% (active) with COLO 205 colon; 64.5% in the test on DU-145 prostate; -51.6% (active) in the test on K-562 leukemia; 64.9% with MALME-3M melanoma. The growth in the test with MDA-MB-231 breast was 9.49% (active); with RXF 393 renal, -23.4% (active); with SF-268 CNS, 46%; in the test on SF-295 CNS, 30.2%; in the test on SF-539 CNS, -5.97% (active); in the test on UACC-257 melanoma it was 20.1%. The growth in the test with HCT-15 colon was -34.9% (active).
Turning to `Nc1ccc2c3c(cccc13)-c1ccccc1-2`, the growth in the test with NCI-H23 lung is 97.7%; in the test on NCI-H226 lung, 55.5%; in the test with NCI-H322M lung it was 75.1%; with HOP-62 NSCLC it was 100%; in the test with NCI-H460 lung, 99.1%; with NCI-H522 lung, 68.5%. Besides, the growth is 85.1% in the test on A549/ATCC NSCLC; 68.4% in the test with 786-0 renal; 96.5% in the test on COLO 205 colon; 109% with DU-145 prostate; 84.4% in the test with K-562 leukemia; 98.4% in the test on MALME-3M melanoma. Besides, the growth was 76.5% with MDA-MB-231 breast; 93% with RXF 393 renal; 78.4% in the test on SF-268 CNS; 102% in the test on SF-295 CNS; 104% in the test on UACC-257 melanoma; 90.2% with M14 melanoma. The growth in the test with HCT-15 colon is 86.1%.
`COc1cc2c(cc1OCCCCCn1c(-c3ccc(OCc4ccccc4)cc3)nc3cc(N4CCOCC4)ccc31)N=C[C@@H]1CCCN1C2=O`: the growth with NCI-H23 lung is 15.5%; with NCI-H226 lung it was -41.1% (active); in the test on NCI-H322M lung, 27.8%; in the test on HOP-62 NSCLC, 20%; with NCI-H460 lung, -3.28% (active); with NCI-H522 lung it was -4.59% (active). Further, the growth with A549/ATCC NSCLC was 6.91% (active); with 786-0 renal, -22.5% (active); in the test with COLO 205 colon it was -14% (active); in the test with DU-145 prostate, 29.7%; in the test with K-562 leukemia it was 36.1%; in the test on MALME-3M melanoma, -29.7% (active). The growth is 9.63% (active) with MDA-MB-231 breast; -26.7% (active) in the test with RXF 393 renal; 14.6% in the test on SF-268 CNS; 7.34% (active) in the test on SF-295 CNS; 11% in the test on SF-539 CNS; 9.2% (active) with M14 melanoma. The growth with HCT-15 colon was -22.7% (active).
`CCOC(=O)C1=C(C)N2C(=NC3=C(CCC/C3=C\c3ccc(Cl)cc3)C2c2ccc(Cl)cc2)S1` (stereo not given): the growth in the test on NCI-H23 lung is 10.9%; in the test with NCI-H226 lung it was 47.5%; with NCI-H322M lung, 101%; with HOP-62 NSCLC, 88.2%; with NCI-H460 lung, 51.8%; with NCI-H522 lung, 58%. The growth in the test on A549/ATCC NSCLC was 5.11% (active); in the test with 786-0 renal it was -0.562% (active); in the test on COLO 205 colon, 8.78% (active); in the test with DU-145 prostate it was -0.137% (active); in the test with K-562 leukemia it was -11.8% (active); in the test on MALME-3M melanoma, 77%. In addition, the growth is 71.6% with MDA-MB-231 breast; -71.7% (active) with RXF 393 renal; 34.7% in the test with SF-268 CNS; 41.3% with SF-539 CNS; 25.7% with UACC-257 melanoma; -40.8% (active) in the test with M14 melanoma. In addition, the growth in the test on HCT-15 colon was -28.7% (active).
